This is one part of a sample in which hits are shown more often than they occur.
HT1080NT lethal: kills 2HG-producing HT-1080-NT fibrosarcoma cells; HT-1080-NT fibrosarcoma viability, CellTiter-Glo ATP luminescence, 48 h; Potency, µM (titrated, usually from 46.1 µM), for inactives: at the top dose activity, negative = less viability, most hits filed as cytotoxic; hit rate 1.6% among 360,000;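 note: NT is the 2HG producing partner of a matched IDH1 knockdown line; potency is the fitted concentration of half-maximal effect; 0% = DMSO-treated cells and -100% = media-only wells without cells; nearly all actives have a fitted effect of over 55% in size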
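HT-1080-NT; 750 cells/well; 5% FBS RPMI; 48 h compound, 37 degrees C; CellTiter-Glo luminescence; curve fitting and curve-class assignment.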
12-LOX inh: inhibitors of human 12S-lipoxygenase ALOX12. purified 12hLO, xylenol orange hydroperoxide absorbance. hit rate 1.1% among 580,000. Potency, µM (top dose mostly 108 µM), without a hit: at the top dose activity change, negative = inhibition, usual class: inhibitors; note: potency is the fitted concentration of half-maximal effect
Target sequence (P18054 whole entry, looked up): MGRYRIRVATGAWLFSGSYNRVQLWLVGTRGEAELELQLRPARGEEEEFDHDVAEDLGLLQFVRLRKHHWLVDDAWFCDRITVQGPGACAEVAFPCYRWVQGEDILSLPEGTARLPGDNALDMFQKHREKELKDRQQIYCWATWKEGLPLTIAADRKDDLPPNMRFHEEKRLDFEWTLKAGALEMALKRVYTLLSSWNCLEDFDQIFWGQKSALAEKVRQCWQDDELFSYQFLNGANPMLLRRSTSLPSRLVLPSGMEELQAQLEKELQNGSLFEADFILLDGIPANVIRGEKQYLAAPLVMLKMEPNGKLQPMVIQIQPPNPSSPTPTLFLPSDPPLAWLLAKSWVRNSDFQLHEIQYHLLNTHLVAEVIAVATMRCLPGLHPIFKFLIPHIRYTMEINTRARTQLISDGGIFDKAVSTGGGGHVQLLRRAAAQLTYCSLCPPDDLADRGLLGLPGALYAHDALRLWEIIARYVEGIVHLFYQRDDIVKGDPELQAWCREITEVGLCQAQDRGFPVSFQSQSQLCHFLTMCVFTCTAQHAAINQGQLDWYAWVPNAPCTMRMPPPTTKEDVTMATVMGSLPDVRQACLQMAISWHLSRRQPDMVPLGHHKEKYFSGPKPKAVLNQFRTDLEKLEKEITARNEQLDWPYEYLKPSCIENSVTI
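Hydroperoxide product was detected by ferrous iron/xylenol orange as the 573 to 405 nm absorbance ratio. Arachidonic acid at 40 uM (final) was turned over for 30 min at room temperature by 150 nM human 12hLO, pH 7.0 Hepes buffer, after 15 min compound preincubation.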
IL-1B inflam inh: inhibitors of inflammasome signaling (IL-1 beta secretion); hit rate 4.7% among 360,000; activity change, % at 57.5 µM; THP-1 LPS/ATP IL-1B secretion, AlphaLISA, 16 h; hits give low values; in the data active = activity change below about -50%; inconclusive = mostly about -30% to -49%
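THP-1 cells pretreated 1 hr with compounds (up to 57.5 uM final), then stimulated with LPS (250 ng/mL final) plus ATP (1.25 mM final); secreted IL-1B measured by AlphaLISA after 16 hr, decreased signal indicating inhibition.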
HT1080 IDH1KD tx: HT-1080 IDH1 knockdown cell toxicity (counter line) | Potency, µM (titrated, usually from 46.1 µM), without a hit: at the highest dose activity, negative = toxicity, most hits filed as cytotoxic | hit rate 2% among 360,000 | HT-1080 IDH1 knockdown viability, ATP luminescence, 48 h;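 note: potency is the fitted concentration of half-maximal effect; 0% = DMSO wells and -100% = cell-free medium wells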
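Knockdown cells (IDH1KD HT-1080) received compounds 2 h after plating at 750 cells/well and were kept 48 h at 37 °C in 5% FBS RPMI. A CellTiter-Glo luminescence read gave % activity for curve fitting.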
TDP1 cell CPT: growth inhibition of DT40 Tdp1-/-;hTDP1 cells with camptothecin (screen for TDP1 inhibitors) | chicken DT40 Tdp1-/-;hTDP1 cells + 20 nM CPT, ATP luminescence, 48 h | Potency, µM (highest dose often 46.2 µM), without a hit: at the top dose activity change, negative = growth inhibition, actives largely listed as inhibitors | hit rate 12% among 420,000; note: potency is the fitted concentration of half-maximal effect; nearly all actives have a fitted effect of over 55% in size
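Chicken DT40 Tdp1-/- cells complemented with human TDP1, 400 cells/well, exposed to compounds plus 20 nM camptothecin for at least 48 h at 37 C; viability read as ATP content by CellTiter-Glo luminescence.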
DT40 TDP1 no CPT: qHTS for Inhibitors of human tyrosyl-DNA phosphodiesterase 1 (TDP1): qHTS in cells in absence of CPT | DT40 Tdp1-/- hTDP1 cells, no CPT, ATP luminescence, 48 h | Potency, µM (titrated, usually from 46.2 µM), for the others: at the top dose activity change, negative = growth inhibition, hits mostly inhibitors | hit rate 15% among 420,000; note: potency is the fitted concentration of half-maximal effect; nearly all actives have a fitted effect of over 55% in size
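DT40 Tdp1-/-;hTDP1 cells, no CPT (DMSO vehicle only), 400 cells/well; compounds pin-transferred; ≥48 hr, 37 °C; CellTiter-Glo 30 min RT dark, luminescence read.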
* marks the source's active call; other numbers are inactive results; ? = inconclusive; · = no result given; [ ] = dose if it differs, or a comment. Unless noted, calls come from the whole dose curve; as a rule, active = well fitted curve in the direction sought with a large enough effect; inconclusive = small, poorly fitted or top-dose-only effect, or another doubt; inactive = no such curve, though single readings can be large; an effect the other way counts as inactive or inconclusive. Unless noted, % is set by controls: 0 for no effect and ±100 for the full control effect.

SMILES	HT1080NT lethal	12-LOX inh	IL-1B inflam inh	HT1080 IDH1KD tx	TDP1 cell CPT	DT40 TDP1 no CPT
Cc1ccc(S(=O)(=O)N2CCN(C(=O)c3ccc(N4CCCCC4)c([N+](=O)[O-])c3)CC2)cc1	13.7%	·	-61.9*	4.6%	?	-17.4%
CCc1cccc(NS(=O)(=O)c2ccc(-c3coc(C)n3)cc2)c1	·	-34.6%	·	·	·	·
CCn1cc(S(=O)(=O)c2ccc(Cl)cc2)c(=O)c2cc(F)c(N3CCOCC3)cc21	·	-14.2%	·	·	25.9µM*	16.4µM*
COc1cccc(NC(=S)NC(C)c2ccc(OC)c(OC)c2)c1 (stereo not drawn)	-3.3%	-16.4%	0.0	-9.0%	-7.0%	-16.5%
COc1cccc(SCc2noc(C(=O)NCCC(C)C)c2C(=O)NCCC(C)C)c1	?	-8.2%	-18.1	-3.5%	18.4µM*	14.6µM*
Cc1ccc(C(=O)Nc2ccc(Cc3ccncc3)cc2)cc1[N+](=O)[O-]	1.4%	?	?	-13.2%	20.6µM*	20.6µM*
Cc1ccc(-c2cc(C(=O)N/N=C/c3ccccc3O)n[nH]2)o1	?	-20.2%	84.4	?	5.17µM*	5.17µM*
CC1=CC(=NOC(=O)/C=C/c2ccccc2)C=C(C)C1=O	?	1.8%	-64.7*	?	20.6µM*	13µM*
COc1cc(N/N=C(\C)c2ccc(N)cc2)nc(-c2ccccc2)n1	-1.6%	119.8%	?	-24.8%	23.1µM*	18.4µM*
COC(=O)c1ccc(/C=N\NC(=O)c2c(C)nc3ccc(Cl)cn23)cc1	-10.7%	·	-4.1	-5.2%	?	10.3µM*
CCCn1nnc(NC(=S)NC(=O)c2ccccc2OC)n1	11.9%	?	-4.9	7.9%	?	18.4µM*
C/C=C/c1ccc(Oc2nnnn2-c2ccc(C(N)=O)cc2)c(OC)c1	-3.3%	-14.2%	8.9	-12.4%	14.6µM*	20.6µM*
COc1cc(NC(=O)Cc2sc(C)nc2-c2cccs2)cc(OC)c1OC	·	26.9%	·	·	·	·
CCCCCn1ccc(=N)cc1	-11.1%	7.6%	-29.8	-18.7%	9.2µM*	5.17µM*
COC(=O)c1cc(NC(=O)c2c(-c3c(Cl)cccc3Cl)noc2C)ccc1N1CCOCC1	5.3%	5.1%	3.5	-1.0%	-24.4%	-23.3%
Nc1cccc(-c2nc3ccccc3[nH]2)c1	4.2%	26.1%	1.7	-0.3%	?	?
CCOc1cc(CNCCSc2nnnn2C)cc(Br)c1OCc1ccc(F)cc1	23.1µM*	-10.0%	-87.3*	-93.4%	?	?
COc1ccccc1N1CCN(S(=O)(=O)c2cccs2)CC1	-0.2%[9.24 µM]	-11.4%	-11.5	0.6%	-25.9%	-14.3%
O=C(CCCN1C(=O)C(c2ccccc2)Oc2cccnc21)NC1CCCCC1 (stereo not drawn)	·	23.8%	·	·	·	·
Cc1cccc(CCNC(=O)C2CCCN(c3ncnc4c3nc3n4CCCCC3)C2)c1 (stereo not drawn)	-3.0%	-2.9%	-23.1	-5.6%	-17.5%	?
CCOc1ccc(C(=O)COC(=O)Cc2n[nH]c(=O)c3ccccc23)cc1	6.51µM*	0.1%	37.9	5.17µM*	0.92µM*	0.731µM*
COc1ccc(Nc2c(-c3cccc(OC)c3)nc3nc(C)cc(C)n23)cc1	15.6%	14.0%	15.9	7.8%	?	20.6µM*
Cc1cc(C(=O)N/N=C\c2cc(C(C)(C)C)ccc2O)n[nH]1	?	·	197.9	?	20.6µM*	3.26µM*
COc1ccc(Cn2c(=O)[nH]c3cc(C(=O)N4CCN(c5ccc(OC)cc5)CC4)ccc3c2=O)cc1	12.4%	·	11.1	4.1%	-3.0%	?
CCN(Cc1ccccc1)c1sc(S(=O)(=O)CC)nc1S(=O)(=O)c1ccc(C)cc1	·	-24.9%	·	·	·	·
SMILES	HT1080NT lethal	12-LOX inh	IL-1B inflam inh	HT1080 IDH1KD tx	TDP1 cell CPT	DT40 TDP1 no CPT
Cc1ccc(-c2cnc(SCC(=O)Nc3ccc(F)c(C)c3)o2)cc1C	·	-26.4%	·	·	·	·
CCc1ccc(CN2CCC(n3nccc3NC(=O)c3ccccc3OC)CC2)o1	3.1%	-5.6%	-24.5	9.1%	?	?
COC[C@H]1C[C@@H](NC(=O)c2cncnc2)[C@H](O)[C@@H]1O	·	65.0%[176 µM]	·	·	·	·
Cn1c(=O)c2c(nc(Cl)n2Cc2ccccc2Cl)n(C)c1=O	·	20.8%	·	·	·	·
O=C(NCCn1cc(SCc2ccccc2)c2ccccc21)c1ccccc1F	-24.4%	11.2%	-27.0	-18.5%	20.6µM*	?
O=C(Cc1ccccc1O)N1CCCC(CCc2c(F)cccc2F)C1 (stereo not drawn)	·	-17.7%	·	·	·	·
CC(C)C(N)c1csc(Nc2ccc(C(F)(F)F)cn2)n1 (stereo not drawn)	?	0.0%	0.0	?	20.6µM*	?
CCCC(=O)N1CCCC(c2noc(COc3ccccc3)n2)C1 (stereo not drawn)	·	44.3%	·	·	·	·
C[S+](=O)([O-])N1Cc2ccccc2CC2(CCCCN2CC2CCOCC2)C1 (stereo not drawn)	·	1.2%[6.33 µM]	·	·	·	·
Cn1c(SCC(=O)N2c3ccccc3CCc3ccccc32)nnc1-c1cc2ccccc2cc1O	-4.2%	-7.3%	?	-6.2%	16.4µM*	14.6µM*
CCOC(=O)C1CCN(C(=O)c2ccc(-n3ccc4ccccc43)s2)CC1	·	-15.7%	·	·	?	20.6µM*
O=C1C(=C(c2ccccc2)c2ccccc2)Nc2ccccc21	?	135.6%	9.6	?	13µM*	14.6µM*
CC(C)(CO)NC(=O)C12CC3CCC(CC(C3)C1)C2	·	23.7%	·	·	·	·
COc1cc(NC(=O)c2noc3c2CCC3)c(OC)cc1Cl	7.5%	25.6%	25.2	-7.1%	-22.5%	-26.9%
CC(O)(c1cccnc1)c1nc(-c2cccc(C#N)c2)cs1 (stereo not drawn)	5.8%	-2.6%	11.3	0.6%	16.4µM*	14.6µM*
CC(C)C/C=N/NC(=O)c1ccccc1	·	38.9%	·	·	·	·
Nc1ccc(Nc2nc(-c3ccncc3)cs2)cc1	?	-3.6%	?	?	?	18.4µM*
Cn1c(SCC(=O)N2CCc3ccccc32)nnc1-c1cccc(NC(=O)c2ccccc2F)c1	·	35.5µM*	·	·	·	·
Nn1cnnc1N/N=C/c1cc(Br)cc(Br)c1O	-21.2%	31.1%	-66.7*	?	?	?
COc1ccc(N2CC(c3noc(-c4cc(F)ccc4F)n3)CC2=O)cc1 (stereo not drawn)	·	23.9%	·	·	·	·
CC(NS(C)(=O)=O)C(c1cccs1)N1CCN(Cc2ccccc2)CC1 (stereo not drawn)	-5.8%	13.7%[57.4 µM]	8.4	2.9%	?	?

Assay outcomes deposited in PubChem BioAssay by National Center for Advancing Translational Sciences (NCATS).
